This excerpt belongs to a sample that is enriched for hits.
AmpC no deterg: qHTS Inhibitors of AmpC Beta-Lactamase (assay without detergent); P00811; AmpC nitrocefin hydrolysis, absorbance 480 nm, 0.0001% Triton; Potency, µM (series often up to 57.1 µM), for the others: at the highest dose activity change, negative = inhibition, hits mostly inhibitors; hit rate 0.52% among 330,000; AID 485341, 2010;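 note: potency is the fitted concentration of half-maximal effect; plate controls were no compound for no effect and no enzyme for full effect; nearly all actives have a fitted effect of over 20% in size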
Target sequence (P00811 whole entry, looked up): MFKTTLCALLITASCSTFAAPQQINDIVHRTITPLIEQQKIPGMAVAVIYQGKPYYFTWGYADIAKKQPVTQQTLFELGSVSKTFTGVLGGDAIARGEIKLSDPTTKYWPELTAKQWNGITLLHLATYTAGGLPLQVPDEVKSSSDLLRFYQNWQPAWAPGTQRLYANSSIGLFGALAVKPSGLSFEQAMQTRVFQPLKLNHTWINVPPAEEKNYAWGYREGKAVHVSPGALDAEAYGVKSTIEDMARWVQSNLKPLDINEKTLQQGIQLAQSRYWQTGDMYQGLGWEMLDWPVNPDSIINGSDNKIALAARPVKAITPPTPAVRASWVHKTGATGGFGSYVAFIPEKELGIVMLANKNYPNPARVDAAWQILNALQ
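20 mM phosphate pH 7.0 + 0.01% (detergent screen) or 0.0001% Triton X-100; 5.3 nM AmpC reagent; cpd preinc 15 min RT; nitrocefin (800 uM stock) to start; A480 q20 s × 4 min; Activity was normalised to no-enzyme and no-compound control wells.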
Cycloheximide cs: Cycloheximide Counterscreen for Small Molecule Inhibitors of Shiga Toxin; cell reporter, cycloheximide protein synthesis inhibition counterscreen; max response, %; hit rate 12% among 300,000; in the data active = max response mostly above about 13%, no sharp cut-off; inactive = mostly below about 14%; note: read at 38.3 µM for the half of the compounds with a filed dose; 0% is about no effect
NS1 inh: qHTS Assay for Inhibitors of Influenza NS1 Protein Function; Potency, µM (titrated, usually from 46.1 µM), inactives show at the top dose activity, positive = more growth; AID 2326, 2010; hit rate 0.4% among 270,000; calls by dose curve; note: potency is the fitted concentration of half-maximal effect; actives are rising curves; nearly all actives have a fitted effect of over 50% in size
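A cell-based growth assay was used: compounds that relieve NS1-induced slow growth of budding yeast raise OD600. Assay medium was yeast nitrogen base with ammonium sulphate and -URA supplement, pH 6.0, with 2% galactose.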
Shiga toxin inh: A qHTS for Small Molecule Inhibitors of Shiga Toxin; Vero cells, Shiga toxin protein synthesis inhibition reporter; inhibition, % at 38.7 µM; hit rate 9.2% among 290,000; in the data active = inhibition mostly above about 28%, no sharp cut-off; inactive = mostly below about 43%; note: 0% is about no effect
AmpC detergent: qHTS Inhibitors of AmpC Beta-Lactamase (assay with detergent) | P00811 | AmpC hydrolysis of nitrocefin, absorbance 480 nm, 0.01% Triton | Potency, µM (doses to about 114 µM), for the others: at the top dose activity change, negative = inhibition, actives largely listed as inhibitors | hit rate 0.041% among 370,000 | AID 485294, 2010;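 note: potency is the fitted concentration of half-maximal effect; 0% = no-compound wells and -100% = no-enzyme wells; nearly all actives have a fitted effect of over 25% in size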
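AmpC (5.3 nM in the dispensed reagent) in 20 mM phosphate pH 7.0 with 0.01% (detergent screen) or 0.0001% Triton X-100 was preincubated with compounds for 15 min at room temperature. Nitrocefin was then added from an 800 uM solution, and hydrolysis was followed at 480 nm.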
* marks the source's active call; other numbers are inactive results; u = inconclusive; x = not tested or not shown; + = active, no number. Unless noted, calls come from the whole dose curve; as a rule, active = well fitted curve in the direction sought with a large enough effect; inconclusive = small, poorly fitted or top-dose-only effect, or another doubt; inactive = no such curve, though single readings can be large; an effect the other way counts as inactive or inconclusive.

SMILES | AmpC no deterg | Cycloheximide cs | NS1 inh | Shiga toxin inh | AmpC detergent
O=C(OCc1nnc(-c2ccccc2)o1)c1cccnc1Cl | -14% | 19* | 4% | 26 | 0%
Cn1c(SCC(=O)N2CCc3ccccc32)nc2cccnc21 | 28% | 1 | -58% | -1 | -10%
CCOC(=O)C1CCN(C/C=C/c2ccccc2[N+](=O)[O-])CC1 | -2% | -2 | -11% | 4 | -9%
COc1c(CC=C(C)C)cc(C2CC(=O)c3c(O)cc(O)cc3O2)cc1CC=C(C)C (stereo not given) | -41% | + | 12% | 19 | 1%
NC(=O)N/N=C/c1ccc(-c2cccc(C(F)(F)F)c2)o1 | -50% | 48 | x | 38* | 0%
Cc1ccnc(NC(=O)/C=C/c2ccccc2[N+](=O)[O-])c1 | -34% | 34* | -2% | 73* | 2%
O=C(COC(=O)Cn1cnc2ccccc21)Nc1cc2c(cc1Cl)C(=O)c1ccccc1C2=O | -33% | 37* | -35% | 50* | -2%
Cc1ccc(C(=O)N/N=C/c2ccc3c(c2)OCO3)o1 | -23% | 63* | -4% | 60* | -4%
Cc1c(C(=O)NCc2ccccc2Cl)sc2nc3n(c(=O)c12)CCCCC3 | x | x | x | x | 12%
COc1ccccc1Nc1nc(N)nc(-c2cc3ccccc3o2)n1 | 76% | 33* | -36% | + | -1%
Cc1cccc(N/N=C/c2ccncc2)c1 | -21% | 34* | -52% | 45* | 1%
O=C(OCC(=O)N1CCc2ccccc2C1)c1ccc(Cl)c([N+](=O)[O-])c1 | -18% | x | x | x | -7%
COc1ccc(CNC(=O)Cn2ccc3cc(S(=O)(=O)N4CCCC4)ccc32)c(OC)c1 | x | x | x | x | 9%
Cn1nccc1C(=O)Nc1ccn(C23CC4CC(CC(C4)C2)C3)n1 | -6% | 44* | -35% | 68* | -7%
O=C(Nc1ccc2sccc2c1)c1ccc(Cl)s1 | -17% | 33* | -41% | 39* | u
COc1cc(NC(=O)c2nc(-c3ccncc3)no2)cc(OC)c1OC | x | x | x | x | 0%
COc1ccc(C(=O)NCC(=O)N/N=C/c2cccc(OC(=O)c3ccco3)c2)cc1OC | 24% | 33* | x | 43 | 1%
COc1ccccc1NC(=O)Cn1c(=O)n(-c2cccc(Cl)c2)c(=O)c2c1c1cc(C)ccc1n2C | x | x | x | x | -5%
CN(C)S(=O)(=O)Nc1ccc(Oc2ccccc2)cc1 | -10% | -1 | -46% | -25 | u
CNc1cc(CSc2ccc(Cl)cc2)nc(C)n1 | -4% | 47* | x | 99* | -1%
c1ccc(CCSc2nccn2-c2ccccc2)cc1 | -15% | 52* | 1% | 120* | -5%
Cc1ccc(C)c(/C=N/n2cc(-c3ccccc3)[nH]c2=S)c1 | 16µM* | 3 | x | 33 | -13%
COc1cccc(OCC(=O)NNC(=O)C(=O)N2CCCC2)c1 | -24% | -3 | 26% | 16 | -13%
O=C(COn1nnc2ccccc21)N1CCN(Cc2ccccc2)CC1 | 16% | 50* | x | 96* | -7%
CCCC(=O)N1CCc2cc(-c3nc(N)sc3C)ccc21 | -11% | 49* | -47% | 79* | 1%
SMILES | AmpC no deterg | Cycloheximide cs | NS1 inh | Shiga toxin inh | AmpC detergent
COc1cccc(OC(=O)CSc2nnc(-c3cccs3)o2)c1 | x | x | x | x | 24%
CC1CCN(C(=O)C2COc3ccccc3C2)CC1 (stereo not given) | x | x | x | x | 1%
COc1cc(Cl)c(NS(=O)(=O)c2ccc(-c3cnc(C4CC4)o3)cc2)c(OC)c1 | x | x | x | x | -2%
COc1ccc(CC(=O)NNC(=O)COc2ccc(Br)cc2C)cc1OC | 24% | -3 | 12% | 14 | 2%
CCC(CC)C(=O)Nc1nc2c(s1)CC(C)CC2 (stereo not given) | x | x | x | x | 17%
Cc1cc2nc3c(c(C(F)(F)F)n2n1)CCCC3 | -20% | 5 | 2% | 50 | 1%
COc1ccccc1N(O)C1CC(=O)N(c2ccc(F)cc2)C1=O (stereo not given) | -15% | 32* | -2% | 61* | 2%
